In article PMC12820563, “FoxP3 forms a head-to-head dimer in vivo and stabilizes its multimerization on adjacent microsatellites” one finds binding signal data, which are given here for 41 sequences.

The full ranking holds about 16,000 sequences; the median of “rpm ratio (pull-down/input)” is about 0.5, and the highest 2% start at about 5.5. The sample holds the highest values, similar sequences and a random draw of the others, so the mix is not that of the screen.

The experiment deals with T1, MBP-FoxP3dN (Mus musculus, UniProt Q99JB6 188-423).
T1 sequence: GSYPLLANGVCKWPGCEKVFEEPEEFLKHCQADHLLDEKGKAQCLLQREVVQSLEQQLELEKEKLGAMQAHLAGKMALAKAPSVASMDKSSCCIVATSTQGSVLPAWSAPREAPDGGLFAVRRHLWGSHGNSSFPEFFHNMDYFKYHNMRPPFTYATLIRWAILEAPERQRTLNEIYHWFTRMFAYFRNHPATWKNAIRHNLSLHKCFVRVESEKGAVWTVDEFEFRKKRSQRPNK
Nature of the experiment: PD-seq (MBP pull-down with sequencing); 20 mM Tris-HCl pH 7.5, 100 mM NaCl, 1.5 mM MgCl2, 0.4 uM protein, 0.1 uM dsDNA library, 30 min, room temperature, amylose pull-down; high values mean tight binding. The following applies: protein: recombinant; tags: His6-MBP; chain copies: 2; dsDNA, one strand shown. An outline of the steps:
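Binding is given as reads-per-million enrichment, pull-down over input, with replicates pooled. The bait was an N-terminus-lacking mouse FoxP3 or FoxP1 fragment with a His6-MBP tag, expressed in E. coli and used at 0.4 µM with 0.1 µM Klenow-filled degenerate double-stranded DNA library for 30 min at room temperature in Tris pH 7.5 buffer with NaCl and MgCl2. Amylose resin pull-down with three washes was followed by proteinase K release, PCR barcoding and Illumina sequencing.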
“GATGATTGTTCTCCCAGCTGATGAATTATCCCACTCGAGTAAACAAATTTTCCTAATCTTTCTGTTCAAGCGCCATCTAC”: the binding signal is 0.322 RPM ratio (pull-down/input). As to “GATGATTGTTCTCCCAGCTGATGAATTTGAGTAGTCGAGTAAACAAATTTTCCTAATCTTTCTGTTCAAGCGCCATCTAC”, the binding signal is 0.778 RPM ratio (pull-down/input). The value for “GATGATTGTTCTCCCAGCTGATGAATTGAATGATTCGAGTAAACAAATTTTCCTAATCTTTCTGTTCAAGCGCCATCTAC” was 0.737 RPM ratio (pull-down/input). As to “GATGATTGTTCTCCCAGCTGATGAATTTCTATACTCGAGTAAACAAATTTTCCTAATCTTTCTGTTCAAGCGCCATCTAC”, the binding signal is 0.435 RPM ratio (pull-down/input). Regarding “GATGATTGTTCTCCCAGCTGATGAATTGCGATGGTCGAGTAAACAAATTTTCCTAATCTTTCTGTTCAAGCGCCATCTAC”, the binding signal was 1.01 RPM ratio (pull-down/input). The value for “GATGATTGTTCTCCCAGCTGATGAATTAAAAATTTCGAGTAAACAAATTTTCCTAATCTTTCTGTTCAAGCGCCATCTAC” was 0.202 RPM ratio (pull-down/input); that for “GATGATTGTTCTCCCAGCTGATGAATTGACCGAATCGAGTAAACAAATTTTCCTAATCTTTCTGTTCAAGCGCCATCTAC” was 0.227 RPM ratio (pull-down/input); that for “GATGATTGTTCTCCCAGCTGATGAATTTATTGTATCGAGTAAACAAATTTTCCTAATCTTTCTGTTCAAGCGCCATCTAC” was 5.25 RPM ratio (pull-down/input). The value for “GATGATTGTTCTCCCAGCTGATGAATTTATCGAGTCGAGTAAACAAATTTTCCTAATCTTTCTGTTCAAGCGCCATCTAC” was 0.379 RPM ratio (pull-down/input); that for “GATGATTGTTCTCCCAGCTGATGAATTAGCTGATTCGAGTAAACAAATTTTCCTAATCTTTCTGTTCAAGCGCCATCTAC” was 1.17 RPM ratio (pull-down/input). The value for “GATGATTGTTCTCCCAGCTGATGAATTTTTTAGTTCGAGTAAACAAATTTTCCTAATCTTTCTGTTCAAGCGCCATCTAC” was 0.299 RPM ratio (pull-down/input).

Take “GATGATTGTTCTCCCAGCTGATGAATTTCATAGGTCGAGTAAACAAATTTTCCTAATCTTTCTGTTCAAGCGCCATCTAC”: the binding signal was 0.343 RPM ratio (pull-down/input). The value for “GATGATTGTTCTCCCAGCTGATGAATTGTGTGTATCGAGTAAACAAATTTTCCTAATCTTTCTGTTCAAGCGCCATCTAC” was 6.39 RPM ratio (pull-down/input). In the case of “GATGATTGTTCTCCCAGCTGATGAATTTGCATTGTCGAGTAAACAAATTTTCCTAATCTTTCTGTTCAAGCGCCATCTAC”, the binding signal is 5.29 RPM ratio (pull-down/input). The value for “GATGATTGTTCTCCCAGCTGATGAATTTGCAGTATCGAGTAAACAAATTTTCCTAATCTTTCTGTTCAAGCGCCATCTAC” was 1.49 RPM ratio (pull-down/input); that for “GATGATTGTTCTCCCAGCTGATGAATTGTGTTTTTCGAGTAAACAAATTTTCCTAATCTTTCTGTTCAAGCGCCATCTAC” was 6.66 RPM ratio (pull-down/input); that for “GATGATTGTTCTCCCAGCTGATGAATTGCCCGAATCGAGTAAACAAATTTTCCTAATCTTTCTGTTCAAGCGCCATCTAC” was 0.311 RPM ratio (pull-down/input).

As for “GATGATTGTTCTCCCAGCTGATGAATTGTTTGCATCGAGTAAACAAATTTTCCTAATCTTTCTGTTCAAGCGCCATCTAC”, the binding signal was 6.03 RPM ratio (pull-down/input). The value for “GATGATTGTTCTCCCAGCTGATGAATTCTAGGTATCGAGTAAACAAATTTTCCTAATCTTTCTGTTCAAGCGCCATCTAC” was 0.464 RPM ratio (pull-down/input); that for “GATGATTGTTCTCCCAGCTGATGAATTTGTTTGCTCGAGTAAACAAATTTTCCTAATCTTTCTGTTCAAGCGCCATCTAC” was 7.54 RPM ratio (pull-down/input). The value for “GATGATTGTTCTCCCAGCTGATGAATTCAATAGGTCGAGTAAACAAATTTTCCTAATCTTTCTGTTCAAGCGCCATCTAC” was 0.536 RPM ratio (pull-down/input); that for “GATGATTGTTCTCCCAGCTGATGAATTTGTAATCTCGAGTAAACAAATTTTCCTAATCTTTCTGTTCAAGCGCCATCTAC” was 3.82 RPM ratio (pull-down/input). As to “GATGATTGTTCTCCCAGCTGATGAATTTGCCTTTTCGAGTAAACAAATTTTCCTAATCTTTCTGTTCAAGCGCCATCTAC”, the binding signal is 2.1 RPM ratio (pull-down/input). The value for “GATGATTGTTCTCCCAGCTGATGAATTATGGAAATCGAGTAAACAAATTTTCCTAATCTTTCTGTTCAAGCGCCATCTAC” was 0.4 RPM ratio (pull-down/input); that for “GATGATTGTTCTCCCAGCTGATGAATTATTGCAGTCGAGTAAACAAATTTTCCTAATCTTTCTGTTCAAGCGCCATCTAC” was 1.18 RPM ratio (pull-down/input); that for “GATGATTGTTCTCCCAGCTGATGAATTTTCGCACTCGAGTAAACAAATTTTCCTAATCTTTCTGTTCAAGCGCCATCTAC” was 0.504 RPM ratio (pull-down/input).

Consider “GATGATTGTTCTCCCAGCTGATGAATTTGCCATGTCGAGTAAACAAATTTTCCTAATCTTTCTGTTCAAGCGCCATCTAC”, for which the binding signal was 1.45 RPM ratio (pull-down/input). The value for “GATGATTGTTCTCCCAGCTGATGAATTGGATCCGTCGAGTAAACAAATTTTCCTAATCTTTCTGTTCAAGCGCCATCTAC” was 0.219 RPM ratio (pull-down/input); that for “GATGATTGTTCTCCCAGCTGATGAATTTATGCAATCGAGTAAACAAATTTTCCTAATCTTTCTGTTCAAGCGCCATCTAC” was 4.25 RPM ratio (pull-down/input); that for “GATGATTGTTCTCCCAGCTGATGAATTTGGATACTCGAGTAAACAAATTTTCCTAATCTTTCTGTTCAAGCGCCATCTAC” was 1.85 RPM ratio (pull-down/input). The value for “GATGATTGTTCTCCCAGCTGATGAATTTCGTCCCTCGAGTAAACAAATTTTCCTAATCTTTCTGTTCAAGCGCCATCTAC” was 0.799 RPM ratio (pull-down/input); that for “GATGATTGTTCTCCCAGCTGATGAATTCCCACGTTCGAGTAAACAAATTTTCCTAATCTTTCTGTTCAAGCGCCATCTAC” was 0.282 RPM ratio (pull-down/input); that for “GATGATTGTTCTCCCAGCTGATGAATTTTGCCTCTCGAGTAAACAAATTTTCCTAATCTTTCTGTTCAAGCGCCATCTAC” was 5.78 RPM ratio (pull-down/input). The value for “GATGATTGTTCTCCCAGCTGATGAATTAACTTAGTCGAGTAAACAAATTTTCCTAATCTTTCTGTTCAAGCGCCATCTAC” was 0.295 RPM ratio (pull-down/input); that for “GATGATTGTTCTCCCAGCTGATGAATTGGGTGGATCGAGTAAACAAATTTTCCTAATCTTTCTGTTCAAGCGCCATCTAC” was 0.423 RPM ratio (pull-down/input); that for “GATGATTGTTCTCCCAGCTGATGAATTTTGTCGATCGAGTAAACAAATTTTCCTAATCTTTCTGTTCAAGCGCCATCTAC” was 1.18 RPM ratio (pull-down/input). Regarding “GATGATTGTTCTCCCAGCTGATGAATTGTGTCGTTCGAGTAAACAAATTTTCCTAATCTTTCTGTTCAAGCGCCATCTAC”, the binding signal is 2.73 RPM ratio (pull-down/input). The value for “GATGATTGTTCTCCCAGCTGATGAATTTCTTGCCTCGAGTAAACAAATTTTCCTAATCTTTCTGTTCAAGCGCCATCTAC” was 0.494 RPM ratio (pull-down/input); that for “GATGATTGTTCTCCCAGCTGATGAATTTCACGAATCGAGTAAACAAATTTTCCTAATCTTTCTGTTCAAGCGCCATCTAC” was 0.212 RPM ratio (pull-down/input).

As for “GATGATTGTTCTCCCAGCTGATGAATTGGTTTATTCGAGTAAACAAATTTTCCTAATCTTTCTGTTCAAGCGCCATCTAC”, the binding signal is 4.04 RPM ratio (pull-down/input).

Turning to “GATGATTGTTCTCCCAGCTGATGAATTCTGCCACTCGAGTAAACAAATTTTCCTAATCTTTCTGTTCAAGCGCCATCTAC”, the binding signal is 6.04 RPM ratio (pull-down/input).
